This note sets out measurements from the supplement of paper PMC8047044.

The assay has as its system Neuro-2a. Put plainly: neurite formation score, plate-normalized to DMSO control mean 5.04 (score (0-8 scale)); higher = more or longer neurites. The following applies: 1 µM. How it is done: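 Neuro-2a mouse neuroblastoma cells in PLL-coated 96-well plates were pre-treated for 1 h in DMEM(+) with each kinase inhibitor at 1 µM, then switched to serum-free DMEM(-) with inhibitor to induce neurite outgrowth and fixed about 2-3 h later. Three blinded observers scored neurite formation from 0 (no neurites) to 8 (long neurites on almost all cells).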
`CC(C)(C)c1cc(C=C(C#N)C#N)cc(C(C)(C)C)c1O` [Tyrphostin 9]: the neurite formation score is 4.96.

Molecule `N#CC(C#N)=Cc1ccc(O)c(O)c1` came in with a neurite formation score of 4.91.

Consider `COc1ccc2c(c[n+](C)c3c4cc5c(cc4ccc23)OCO5)c1OC` [Chelerythrine Chloride], for which the neurite formation score came to 4.57.

Consider `O=c1[nH]c2ccc(Cl)cc2c(N[C@@H]2CN3CCC2CC3)c1-c1nc2ccccc2[nH]1`, for which the neurite formation score came out at 5.96.

Take `Cc1ccccc1-n1c(Cn2cnc3c(N)ncnc32)nc2cccc(C)c2c1=O`: the neurite formation score was 5.21.

Molecule `COC[C@H]1OC(=O)c2coc3c2[C@@]1(C)C1=C(C3=O)[C@@H]2CCC(=O)[C@@]2(C)C[C@H]1OC(C)=O` [Wortmannin] gave a neurite formation score of 4.63.

Regarding `Cn1cc(C2=C(c3cn(C4CCN(Cc5ccccn5)CC4)c4ccccc34)C(=O)NC2=O)c2ccccc21`, the neurite formation score amounted to 3.91.

In turn, `CC(C)(C)c1cc(C=C(C#N)C#N)cc(Br)c1O` yielded a neurite formation score of 4.24.

Regarding `COc1ccc(N(C(=O)Oc2c(C)cccc2C)c2ccnc(Nc3ccc(N4CCN(C)CC4)cc3)n2)c(OC)c1`, the neurite formation score was found to be 3.88.

Turning to `O=c1[nH]c2ccccc2n1C1CCN(Cc2ccc(-c3[nH]c4cc5ncnc5cc4nc3-c3ccccc3)cc2)CC1` [AKT inhibitor VIII], the neurite formation score came out at 4.91.

Regarding `CCN1CCN(C(=O)Cc2ccc(Nc3ncc(F)c(Nc4ccc(C(=O)Nc5ccccc5Cl)cc4)n3)cc2)CC1` [Aurora A Inhibitor I], the neurite formation score was determined as 3.69.

As to `COc1cc([C@@H]2c3cc4c(cc3[C@H](O)[C@H]3COC(=O)[C@@H]23)OCO4)cc(OC)c1OC`, the neurite formation score came out at 4.24.
